Screening results as filed in PubChem BioAssay.
ATXN viability: Viability Counterscreen for Primary qHTS for Inhibitors of ATXN expression; S2 cells (HEK-293 line with an ATXN2-luciferase reporter) viability, CellTiter-Fluor protease fluorescence, 24 h; Potency, µM (titrated, usually from 56.7 µM), actives largely listed as cytotoxic; hit rate 0.49% among 400,000; AID 651635, 2014; further: nearly all actives have a fitted effect of over 40% in size
DT40 TDP1 CPT: qHTS for Inhibitors of human tyrosyl-DNA phosphodiesterase 1 (TDP1): qHTS in cells in presence of CPT; chicken DT40 Tdp1-/-;hTDP1 cells + 20 nM CPT, ATP luminescence, 48 h; Potency, µM (top dose mostly 46.2 µM), usual class: inhibitors; hit rate 12% among 420,000; further: nearly all actives have a fitted effect of over 55% in size
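Cell growth measured by CellTiter-Glo luminescence after a minimum 48 h, 37 C compound exposure with 20 nM CPT in Tdp1-knockout DT40 cells stably expressing hTDP1, seeded 400/well; qHTS titration format.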
DT40 TDP1 no CPT: qHTS for Inhibitors of human tyrosyl-DNA phosphodiesterase 1 (TDP1): qHTS in cells in absence of CPT; DT40 Tdp1-/- hTDP1 cells, no CPT, ATP luminescence, 48 h; hit rate 15% among 420,000; AID 686978, 2013; Potency, µM (doses to about 46.2 µM), actives largely listed as inhibitors; further: nearly all actives have a fitted effect of over 55% in size
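Cells were dispensed at 400 per well, compounds added by pin tool, plates incubated ≥48 hr at 37 °C, then CellTiter-Glo added for 30 min at room temperature before luminescence reading. Line: DT40 Tdp1-/- complemented with hTDP1; camptothecin omitted.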
HepG2 viability: qHTS for Inhibitors of TGF-b: Cytotox Counterscreen; HepG2 CAGA-GFP viability, ATP luminescence, 18 h; Potency, µM (highest dose often 46.1 µM), most hits filed as cytotoxic; hit rate 0.76% among 410,000
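HepG2 CAGA-GFP cells (1000/well, DMEM with 1% FBS) received compound, then TGF-beta at 500 pg/mL final, and were incubated 18 hours at 37 degrees C. Viability was read by CellTiter-Glo luminescence. Media-only wells were set as complete cell-killing and DMSO as no toxicity.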
ATXN2 expr inh: Primary qHTS for Inhibitors of ATXN expression. Potency, µM (top dose mostly 57 µM), most hits filed as inhibitors. hit rate 0.72% among 360,000. HEK-293 ATXN2-luciferase reporter, luminescence, 24 h; further: nearly all actives have a fitted effect of over 55% in size
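ATXN2-luciferase reporter cells (luciferase flanked by upstream and downstream ATXN2 gene portions) were treated 24 h at 37 °C with compounds at up to 57 uM. SteadyGlo luminescence gave expression; GF-AFC fluorescence gave viability.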
TGFb SMAD3 inh: qHTS for Inhibitors of TGF-b; HepG2 CAGA-GFP TGF-b/SMAD3 reporter, GFP fluorescence, 18 h; TGF-beta stimulated, 500 pg/mL final; Potency, µM (doses to about 46.1 µM), hits mostly inhibitors; hit rate 1.2% among 410,000; AID 588855, 2011; further: nearly all actives have a fitted effect of over 65% in size
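Using HEPG2 CAGA-GFP reporter cells at 1000 cells/well, we pinned test compounds, stimulated with recombinant TGF-beta (500 pg/mL final) and measured total well GFP after 18 h.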
Numbers stand for hits; – = inactive; ? = inconclusive; · = no result given; [ ] = another dose, or the depositor's remark. In the library only some 17% were active in any assay of this set; here they are far more common. The call rests on the fitted dose curve; in most records, active means well fitted curve in the direction sought with a large enough effect; inconclusive means small, poorly fitted or top-dose-only effect, or another doubt; inactive means no such curve, though single readings can be large; an effect the other way counts as inactive or inconclusive.

SMILES	ATXN viability	DT40 TDP1 CPT	DT40 TDP1 no CPT	HepG2 viability	ATXN2 expr inh	TGFb SMAD3 inh
CCNC(=O)c1sc2ncnc(NCCCN3CCOCC3)c2c1C	–	–[9.04 µM]	–	·	·	·
Cc1noc(C)c1-c1ccc(C(=O)Nc2cccc(NS(C)(=O)=O)c2)c2occc12	?	?	?	–	–	–
Cc1cc(N(C)C)cc(C)c1/C=C/c1ccnc2ccccc12	·	14µM	11µM	–	·	?
CN(C)c1ccc(NC(=O)CSC2=Nc3ccccc3C3=NC(CC(=O)NCc4ccccc4)C(=O)N23)cc1 (stereo not given)	·	–	–	–	·	?
CCCSc1cc(NCCOC(C)=O)c([N+](=O)[O-])c2nonc12	?	–	?	–	–	–
Cc1cccc(-n2c3nc(=O)[nH]c(=O)c-3cc3cc([N+](=O)[O-])ccc32)c1	?	4.61µM	–	–	–	?
CSc1ncccc1C(=O)N1CCN(S(=O)(=O)c2ccc3c(c2)OCCO3)CC1	–	?	–	–	·	–
COc1ccc(C(O)(CCN2CCCCC2)C2CCCCC2)cc1 (stereo not given)	–	?	21µM	–	–	–
CC(=O)N1c2ccccc2Sc2ccccc21	–	–	–	–	·	–
CCc1cc(=O)oc2c(C)c(OS(C)(=O)=O)ccc12	–	–	–	–	–	–
COCCNC(=S)N(C)[C@H]1C[C@H]2c3cc(-c4ccccc4)ccc3CCN2C(=O)[C@H]1[C@H](C)O	?	?	9.2µM	–	–	–
COc1ccc2cc(S(=O)(=O)NCc3cccnc3)ccc2c1	–	?	8.2µM	–	–	–
CC(C)N(C(=O)CSc1ncnc2sc(-c3ccccc3)cc12)C(C)C	–	?	15µM	–	–	–
Cc1ccc2sc(-c3ccc(NC(=O)c4cc(-n5cnnc5)ccc4Cl)cc3)nc2c1	–	13µM	9.2µM	–	–	–
CCCCCCCCCCCCCCCCCCN(CCCCCCCCCCCCCCCCCC)c1ccccc1	·	–	–	–	·	–
O=C(O)c1cccc2c1C(=O)c1ccccc1C2=O	–	–	–	–	–[11.3 µM]	–
Cc1csc(NC(=O)Nc2cccc(Cl)c2)n1	–	?	23µM	–	–	–
Cc1ccc(NC(=O)CC(C)S(=O)(=O)c2ccc3c(c2)NC(=O)CO3)cc1Cl (stereo not given)	?	–	21µM	–	–	–
COc1cccc(OCCNC(=O)CSc2ccc(C(F)(F)F)cc2[N+](=O)[O-])c1	–	15µM	15µM	–	–	–
CCCCN1C(=O)C(=O)N(CC(=O)NC2CCCc3ccccc32)C1=O (stereo not given)	–	–	–	–	–	–
CCc1cccc2c(C(=O)CSc3nnc(C4CC4)o3)c[nH]c12	?	?	–	–	–	–
COc1cccc2sc(=NC(=O)CCS(=O)(=O)c3ccc(C)cc3)n(C)c12	–	?	21µM	–	–	–
CC(C)(C)Cc1c(-c2cccc(Br)c2)nc2ccc(Cl)cn12	–	?	?	–	–	?
Cc1c(N2CCCCC2)[nH]c2ccccc12	–	?	10µM	–	·	–
Cc1ccc(Cl)cc1NC(=O)NCc1cccnc1	–	–	–	–	–	–
